Results published in PubChem BioAssay AID1159580 (chemical genetic matrix, 2015).
Screen size: about 5,500 compounds; about 2,000 (36%) were called active. About 18% were inconclusive and are not listed. Rule as the data show it: active = normalized growth mostly below about 0.91 (no sharp cut-off); inconclusive = no clear call, values can overlap the other calls; inactive = mostly above about 0.92. The list shows a part of the results.

Test: chemical genetic growth profiling, strain panel (AID 1159580);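 also: tested at 20 µM; growth read once vehicle control cultures reached saturation at 30 °C; 1 = growth at the plate median or of vehicle wells; lower values mean less growth of the strain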
Settings: growth OD
[1] = S. cerevisiae deletion strains, locus YDL101C, strain DUN1, active compounds read low
[2] = S. cerevisiae deletion strains, locus YHR030C, strain SLT2, active compounds read low
[3] = S. cerevisiae deletion strains, locus YHR079C, strain IRE1, active compounds read low
[4] = S. cerevisiae deletion strains, locus YJL095W, strain BCK1, active compounds read low
[5] = S. cerevisiae deletion strains, locus YJR066W, strain TOR1, active compounds read low
[6] = S. cerevisiae deletion strains, locus YLR113W, strain HOG1, active compounds read low
[7] = S. cerevisiae deletion strains, locus YNL183C, strain NPR1, active compounds read low
[8] = S. cerevisiae deletion strains, locus YOR231W, strain MKK1, active compounds read low
[9] = S. cerevisiae deletion strains, locus YPL256C, strain CLN2, active compounds read low
[10] = S. cerevisiae deletion strains, locus YDR150W, strain NUM1, active compounds read low
[11] = S. cerevisiae deletion strains, locus YMR307W, strain GAS1, active compounds read low
[12] = S. cerevisiae deletion strains, locus YNL153C, strain GIM3, active compounds read low
[13] = S. cerevisiae deletion strains, locus YNL322C, strain KRE1, active compounds read low
[14] = S. cerevisiae deletion strains, locus YPL241C, strain CIN2, active compounds read low

Measured: normalized growth

O=C1C(Cl)=C(Oc2cc(Cl)c(Cl)cc2Cl)C(=O)c2ccccc21
inactive: S. cerevisiae deletion strains, locus YDL017W, strain CDC7, active compounds read low 0.912 | S. cerevisiae deletion strains, locus YDL028C, strain MPS1, active compounds read low 0.936 | S. cerevisiae deletion strains, locus YFL009W, strain cdc4, active compounds read low 0.922 | S. cerevisiae deletion strains, locus YFR003C, strain YPI1, active compounds read low 0.941 | S. cerevisiae deletion strains, locus YIL147C, strain SLN1, active compounds read low 0.938 | S. cerevisiae deletion strains, locus YJR016C, strain ILV3, active compounds read low 0.917 | S. cerevisiae deletion strains, locus YNL006W, strain LST8, active compounds read low 0.95 | S. cerevisiae deletion strains, locus YOR329C, strain SCD5, active compounds read low 0.94 | S. cerevisiae deletion strains, locus YPR111W, strain DBF20, active compounds read low 0.897
active: S. cerevisiae deletion strains, locus YAR019C, strain CDC15, active compounds read low 0.215 | S. cerevisiae deletion strains, locus YBR136W, strain MEC1, active compounds read low 0.516 | [1] 0.524 | S. cerevisiae deletion strains, locus YDL132W, strain cdc53, active compounds read low 0.41 | S. cerevisiae deletion strains, locus YDL214C, strain PRR2, active compounds read low 0.114 | S. cerevisiae deletion strains, locus YDR052C, strain DBF4, active compounds read low 0.546 | S. cerevisiae deletion strains, locus YDR054C, strain cdc34, active compounds read low 0.133 | S. cerevisiae deletion strains, locus YDR477W, strain SNF1, active compounds read low 0.125 | S. cerevisiae deletion strains, locus YER123W, strain YCK3, active compounds read low 0.122 | S. cerevisiae deletion strains, locus YER133W, strain GLC7, active compounds read low 0.126 | S. cerevisiae deletion strains, locus YFL029C, strain CAK1, active compounds read low 0.236 | S. cerevisiae deletion strains, locus YFR019W, strain FAB1, active compounds read low 0.104 | S. cerevisiae deletion strains, locus YFR028C, strain CDC14, active compounds read low 0.149 | S. cerevisiae deletion strains, locus YGR040W, strain KSS1, active compounds read low 0.14 | S. cerevisiae deletion strains, locus YGR052W, strain FMP48, active compounds read low 0.126 | S. cerevisiae deletion strains, locus YGR092W, strain DBF2, active compounds read low 0.352 | [2] 0.122 | [3] 0.333 | S. cerevisiae deletion strains, locus YHR082C, strain KSP1, active compounds read low 0.148 | S. cerevisiae deletion strains, locus YHR205W, strain SCH9, active compounds read low 0.125 | [4] 0.114 | S. cerevisiae deletion strains, locus YJL128C, strain PBS2, active compounds read low 0.11 | S. cerevisiae deletion strains, locus YJL157C, strain FAR1, active compounds read low 0.303 | S. cerevisiae deletion strains, locus YJR066W, strain TOR1 (second series), active compounds read low 0.119 | [5] 0.12 | S. cerevisiae deletion strains, locus YKL048C, strain ELM1, active compounds read low 0.658 | S. cerevisiae deletion strains, locus YKL067W, strain YNK1, active compounds read low 0.32 | S. cerevisiae deletion strains, locus YKL101W, strain HSL1, active compounds read low 0.38 | S. cerevisiae deletion strains, locus YKL193C, strain SDS22, active compounds read low 0.174 | S. cerevisiae deletion strains, locus YKL203C, strain TOR2, active compounds read low 0.13 | [6] 0.171 | S. cerevisiae deletion strains, locus YLR133W, strain CKI1, active compounds read low 0.294 | S. cerevisiae deletion strains, locus YLR403W, strain SFP1, active compounds read low 0.197 | S. cerevisiae deletion strains, locus YML070W, strain DAK1, active compounds read low 0.105 | S. cerevisiae deletion strains, locus YMR001C, strain CDC5, active compounds read low 0.11 | S. cerevisiae deletion strains, locus YMR205C, strain PFK2 (second series), active compounds read low 0.538 | S. cerevisiae deletion strains, locus YMR277W, strain FCP1, active compounds read low 0.117 | S. cerevisiae deletion strains, locus YNL020C, strain ARK1, active compounds read low 0.555 | [7] 0.128 | S. cerevisiae deletion strains, locus YNL207W, strain RIO2, active compounds read low 0.537 | S. cerevisiae deletion strains, locus YNL222W, strain SSU72, active compounds read low 0.522 | S. cerevisiae deletion strains, locus YNL307C, strain MCK1 (second series), active compounds read low 0.246 | S. cerevisiae deletion strains, locus YOL078W, strain AVO1, active compounds read low 0.161 | S. cerevisiae deletion strains, locus YOL136C, strain PFK27, active compounds read low 0.11 | S. cerevisiae deletion strains, locus YOR061W, strain CKA2, active compounds read low 0.519 | S. cerevisiae deletion strains, locus YOR119C, strain RIO1, active compounds read low 0.118 | [8] 0.294 | S. cerevisiae deletion strains, locus YPL031C, strain PHO85, active compounds read low 0.225 | S. cerevisiae deletion strains, locus YPL153C, strain RAD53, active compounds read low 0.318 | S. cerevisiae deletion strains, locus YPL204W, strain HRR25, active compounds read low 0.327 | S. cerevisiae deletion strains, locus YPL209C, strain IPL1, active compounds read low 0.581 | [9] 0.183 | S. cerevisiae deletion strains, locus YPR025C, strain CCL1, active compounds read low 0.543 | S. cerevisiae deletion strains, strain TSCII, active compounds read low 0.345

O=C1CC(Nc2ccccc2)C=C1Nc1ccccc1 (centres undefined)
inactive: S. cerevisiae deletion strains, locus YAL013W, strain DEP1, active compounds read low 1.01 | S. cerevisiae deletion strains, locus YBR229C, strain ROT2, active compounds read low 1.03 | S. cerevisiae deletion strains, locus YCL061C, strain MRC1, active compounds read low 1.01 | [1] 1.01 | S. cerevisiae deletion strains, locus YDL134C, strain PPH21, active compounds read low 1.02 | [10] 1.02 | S. cerevisiae deletion strains, locus YEL061C, strain CIN8, active compounds read low 1.01 | S. cerevisiae deletion strains, locus YGR078C, strain PAC10, active compounds read low 1.01 | [2] 1.01 | S. cerevisiae deletion strains, locus YHR087W, strain rtc3, active compounds read low 1.02 | S. cerevisiae deletion strains, locus YJR043C, strain POL32, active compounds read low 1.01 | S. cerevisiae deletion strains, locus YJR075W, strain HOC1, active compounds read low 1.03 | S. cerevisiae deletion strains, locus YKL190W, strain CNB1, active compounds read low 1.02 | S. cerevisiae deletion strains, locus YLR039C, strain RIC1, active compounds read low 0.977 | S. cerevisiae deletion strains, locus YLR058C, strain SHM2 (second series), active compounds read low 1.03 | S. cerevisiae deletion strains, locus YLR085C, strain ARP6, active compounds read low 0.968 | S. cerevisiae deletion strains, locus YLR262C, strain YPT6, active compounds read low 1.02 | S. cerevisiae deletion strains, locus YML094W, strain GIM5, active compounds read low 1.01 | S. cerevisiae deletion strains, locus YMR219W, strain ESC1, active compounds read low 1.03 | S. cerevisiae deletion strains, locus YMR263W, strain SAP30, active compounds read low 1 | [11] 1.02 | [12] 1 | S. cerevisiae deletion strains, locus YNL298W, strain CLA4 (second series), active compounds read low 0.979 | [13] 1.01 | S. cerevisiae deletion strains, locus YNR030W, strain Alg12, active compounds read low 1.01 | S. cerevisiae deletion strains, locus YPL055C, strain LGE1, active compounds read low 1.09 | [14] 0.998 | S. cerevisiae deletion strains, locus YPR135W, strain CTF4, active compounds read low 0.966 | S. cerevisiae strains, strain wild type, active compounds read low 1.02

NC(=O)OCC(COC(N)=O)c1ccccc1
inactive: S. cerevisiae deletion strains, locus YAL040C, strain CLN3, active compounds read low 1.03 | S. cerevisiae deletion strains, locus YCL061C, strain MRC1 (second series), active compounds read low 1.01 | [10] 1 | S. cerevisiae deletion strains, locus YDR363W, strain ESC2, active compounds read low 1 | S. cerevisiae deletion strains, locus YER002W, strain NOP16, active compounds read low 0.999 | S. cerevisiae deletion strains, locus YGR229C, strain SMI1, active compounds read low 0.991 | [2] 0.975 | [3] 0.991 | [4] 0.959 | [5] 0.932 | [6] 0.99 | [11] 0.985 | [12] 1.04 | S. cerevisiae deletion strains, locus YNL175C, strain NOP13, active compounds read low 0.999 | [7] 0.945 | S. cerevisiae deletion strains, locus YNL197C, strain WHI3, active compounds read low 1 | S. cerevisiae deletion strains, locus YNL224C, strain SQS1, active compounds read low 1.03 | [13] 1.02 | S. cerevisiae deletion strains, locus YOR083W, strain WHI5 (second series), active compounds read low 1.02 | [8] 0.976 | [14] 1.01 | [9] 0.976
